Screens from PubChem.
In the library only some 3.4% were active in any assay of this set; here they are far more common.
PGC1a acetyl inh – inhibitors of PGC1a acetylation signal, primary screen, cell-based, U2OS, AlphaScreen, inhibitor mode. inhibition, % at 15.6 µM. AlphaScreen anti-acetyl-lysine; with virally co-expressed GCN5 acetyltransferase. hit rate 0.17% among 350,000;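 active = every replicate shows inhibition of at least 40%; inconclusive = mean inhibition at least 40% but some replicate below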
SIRT5 inh – SIRT5 desuccinylase inhibitors, primary screen, biochemical, fluorescence imaging, single point, set 5; NAD-dependent protein deacylase sirtuin-5, mitochondrial (Homo sapiens), Q9NXA8; Purified SirT5, succinyl-peptide AMC, trypsin-coupled fluorescence; inhibition, % at 15 µM; hit rate 1.1% among 330,000; in the data active = inhibition above about 15%; inconclusive = no clear call, values can overlap the other calls
Target sequence (Q9NXA8 whole entry, looked up): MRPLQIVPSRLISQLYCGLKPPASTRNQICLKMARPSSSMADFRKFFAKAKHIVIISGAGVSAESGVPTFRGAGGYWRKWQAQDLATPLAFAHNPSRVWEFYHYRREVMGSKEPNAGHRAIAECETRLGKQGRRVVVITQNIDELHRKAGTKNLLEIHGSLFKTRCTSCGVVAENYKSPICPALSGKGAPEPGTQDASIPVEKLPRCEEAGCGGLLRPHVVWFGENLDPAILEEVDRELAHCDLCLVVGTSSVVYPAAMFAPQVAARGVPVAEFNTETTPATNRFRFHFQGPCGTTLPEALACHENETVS
LGR2 antag – inhibitors of bursicon-induced LGR2 CRE-luciferase signal, primary screen, cell-based, HEK293, CRE-luciferase reporter, bursicon stimulation; Drosophila bursicon receptor LGR2 (rickets); bursicon-stimulated, 4 h; inhibition, % at 9.99 µM; hit rate 0.35% among 380,000; AID 720647, 2013;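 active = drop in luminescence signal, shown as inhibition above about 50% in the replicate tests, limit read from the data, passing the limit was not always enough; inconclusive = probably only some replicates passing the limit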;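 also: agonist challenge used bursicon conditioned medium at about half maximal strength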
rRNA inh HTS – reduced GFP signal of wild-type E. coli, primary screen, bacterial rRNA inhibitor project, GFP/RFP fluorescence, OD600, single point; E. coli WT GFP vs humanized-ribosome RFP mutants, 24 h; active compounds read low; DMSO median 0, no signal -100; GFP signal change (wild-type ribosome), % (concentration not given with the values); hit rate 1.6% among 350,000;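 active = significant combined selectivity score with lowered wild-type GFP, culture density cut under 30%, mutant RFP and density less affected; inactive = any of these conditions unmet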
EWS-Fli inh – EWS/Fli-driven NR0B1 reporter inhibitors, primary screen, A673 cells, NR0B1 luciferase, luminescence, MLPCN library. viability-normalised. inhibition, % at 12.6 µM. hit rate 0.67% among 350,000. AID 651661, 2012;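 active = mean inhibition of at least 50% after viability correction, with every replicate also passing that limit; inconclusive = mean reaches 50% but only one of two replicates passes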;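 also: firefly luciferase signal divided by Alamar Blue viability fluorescence both relative to DMSO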
PAX8 inh HTS – inhibitors of PAX8-driven TPO luciferase reporter, primary screen, RMG-I cells, single concentration | hit rate 1.2% among 360,000 | inhibition, % at 12.6 µM | SteadyGlo, 24 h;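 active = mean replicate inhibition at least 60% with every replicate also reaching 60%; inconclusive = only one of the two criteria is met; inactive = mean below 60% and not all replicates reaching 60%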;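 also: luciferase light reporting Pax8 driven TPO promoter activity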
Hits are given with their value; i = inactive; ? = inconclusive; nt = no result given; + = active, no number.

SMILES	PGC1a acetyl inh	SIRT5 inh	LGR2 antag	rRNA inh HTS	EWS-Fli inh	PAX8 inh HTS
S=C(NCc1ccccc1)N1CCn2cccc2C1c1ccncc1 (stereo not given)	i	i	i	i	i	i
C[C@@H]1CCCCO[C@@H](CN(C)Cc2ccc(C(=O)O)cc2)[C@H](C)CN([C@@H](C)CO)C(=O)c2cc(NS(=O)(=O)c3cccs3)ccc2O1	i	i	i	i	i	i
COc1ccccc1-c1nn2c(-c3ccco3)nnc2s1	i	i	i	-22	i	nt
COc1ccc(/C=N/NC(=O)c2cc(-c3ccc4c(c3)OCO4)n[nH]2)cc1OC	nt	i	i	-20.2	i	i
COc1ccccc1/C=C1\SC(=S)N(CCC(=O)Nc2ccc(C(=O)O)c(O)c2)C1=O	nt	46	i	i	i	i
O=C(NCc1cc(C(F)(F)F)ccc1Cl)c1cccc2c1C(=O)c1ccc(N3CCC(N4CCCCC4)CC3)cc1S2(=O)=O	nt	i	+	i	i	94
CC(=O)N1Cc2cc(C(=O)NCC(F)(F)F)nc(-c3cccc(-c4cccnc4)c3)c2[C@@H]1CCO	i	i	i	i	59	i
O=C(Cc1ccccn1)NCC[C@H]1CC[C@H](NS(=O)(=O)c2ccc(F)cc2)[C@H](CO)O1	i	i	i	i	i	i
Cc1ccc2nc(-c3ccc(N)cc3)sc2c1	i	i	82	-44	69	i
C[C@H]1CN([C@@H](C)CO)C(=O)c2cc(NC(=O)CCCN(C)C)ccc2O[C@H]1CN(C)CC1CCCCC1	i	i	i	i	i	nt
COc1ccc2c3c(n(C)c2c1)[C@@H](CO)NCC31CN(S(=O)(=O)c2cccc(F)c2)C1	nt	nt	nt	i	nt	nt
COc1cc(-c2noc(C)c2/C=C/c2cccc([N+](=O)[O-])c2)cc(OC)c1OC	i	i	i	i	54	i
CN1CCN(C(=O)c2ccc(C(F)(F)F)cc2)CC1	i	i	i	i	i	i
COc1cccc(CN2CC3(CN(C(C)=O)C3)c3c(n(C)c4cc(OC)ccc34)[C@H]2CO)c1	i	i	i	i	i	nt
COc1cccc(S(=O)(=O)Nc2ccc3c(c2)[C@@H]2C[C@@H](CC(=O)NCc4ccccc4F)O[C@H](CO)[C@@H]2O3)c1	i	i	i	i	i	i
COc1ccc(NC(=O)Nc2ccc3c(c2)C(=O)N([C@H](C)CO)C[C@H](C)[C@H](CN(C)C(=O)CCC(F)(F)F)OCCCC[C@@H](C)O3)cc1	i	nt	i	i	i	i
COc1cccc(C#Cc2cnc3c(c2)C(=O)N([C@@H](C)CO)C[C@@H](C)[C@H](CN(C)C(=O)C2CC2)O3)c1	i	i	i	i	i	nt
C[C@H]1CN([C@@H](C)CO)S(=O)(=O)c2ccc(-c3cccc(F)c3)cc2O[C@H]1CN(C)S(=O)(=O)c1ccc(F)cc1	i	20	i	i	i	nt
Cc1ccc(S(=O)(=O)N2C[C@H]3[C@H]4C(=O)N(c5ccccc5)C(=O)[C@H]4C[C@H](OC(=O)NCc4ccccc4)[C@@]3(O)C2)cc1	i	22	i	i	i	i
Cc1ccc(Cc2c(-c3cccc(Br)c3)nc3c(Cl)cc(C(F)(F)F)cn23)cc1	nt	25.0	i	i	i	i
CO[C@H]1CN(C)C(=O)c2ccc(NC(=O)Nc3cc(F)ccc3F)cc2OC[C@H](C)N(C(=O)c2cnccn2)C[C@H]1C	i	nt	i	i	i	nt
Cc1cccc(N2CC(C(=O)Nc3cccc(S(=O)(=O)N4CCCCC4)c3)CC2=O)c1C (stereo not given)	i	i	i	-25	i	i
C[C@@H]1CN([C@H](C)CO)C(=O)Cc2cc(NC(=O)Cc3cn(C)c4ccccc34)ccc2O[C@@H]1CN(C)Cc1ccc(Oc2ccccc2)cc1	i	nt	i	i	i	i
O=C(C[C@@H]1CC[C@@H](NC(=O)c2ccccc2)[C@H](CO)O1)NCCc1ccncc1	i	i	i	i	i	nt
N#C[C@H]1[C@@H](c2ccccc2-c2cccc(F)c2)[C@H](CO)N1C(=O)C1CC1	i	i	i	i	i	nt
SMILES	PGC1a acetyl inh	SIRT5 inh	LGR2 antag	rRNA inh HTS	EWS-Fli inh	PAX8 inh HTS
CNC[C@@H]1OCCCC[C@H](C)Oc2ccc(NC(=O)Nc3ccc4c(c3)OCO4)cc2C(=O)N([C@@H](C)CO)C[C@@H]1C	i	nt	i	i	i	i
CC(=O)Nc1cccc(-c2cc(NC=O)c3ncc(-c4cccc(C(C)=O)c4)n3c2)c1	i	i	i	i	i	81
O=C(O)C1C=CC(C(=O)O)c2ccccc21 (stereo not given)	nt	nt	i	i	i	93
C[C@H](CO)N1C[C@H](C)[C@H](CN(C)C(=O)Nc2ccc3c(c2)OCO3)Oc2ccc(NC(=O)Nc3cccc4ccccc34)cc2CC1=O	i	i	i	i	i	i
C[C@@H]1CN([C@@H](C)CO)C(=O)c2cc(NS(=O)(=O)c3cn(C)cn3)ccc2O[C@@H]1CN(C)CC1CCCCC1	i	i	i	i	i	nt
CCNC(=O)CCSc1nnc(-c2ccncc2)o1	nt	20.2	i	i	i	i
C[C@H]1CN([C@@H](C)CO)C(=O)c2cc(-c3ccc(C(=O)N(C)C)cc3)cnc2O[C@@H]1CN(C)C(=O)CN(C)C	i	i	i	i	i	nt
Cc1noc(C)c1NC(=O)N(C)C[C@@H]1OCCCC[C@H](C)Oc2ccc(NC(=O)Nc3ccc4c(c3)OCO4)cc2C(=O)N([C@@H](C)CO)C[C@H]1C	i	i	i	i	i	i
O=C(N/N=C/c1ccncc1)c1ccc(COc2cccc3cccnc23)cc1	i	i	i	-28	i	i
COc1ccc(-c2cccc(C3CC=CC4C3C(=O)N(Cc3ccccc3)C4c3ccc(C(F)(F)F)cc3)c2)cc1 (stereo not given)	i	19	i	i	i	i
N#C[C@H]1[C@@H](c2ccc(-c3ccccc3)cc2)[C@@H](CO)N1S(=O)(=O)Cc1ccccc1	i	i	i	i	i	i
COc1ccc(CCN2C(=O)c3ccccc3C2c2nnnn2Cc2ccccc2)cc1OC (stereo not given)	nt	i	i	-21	i	i
CCOc1cc(/C=C2\N=C(C)OC2=O)cc(Br)c1OCC(=O)OC	nt	i	i	i	i	nt
O=C(Nc1ccc2c(c1)OCCO2)c1ccccn1	nt	i	77	i	i	i
Cc1ccc(S(=O)(=O)N2[C@@H](c3ccc(C(C)(C)C)cc3)C(C(=O)O)=CC[C@H]2c2ccc(Cl)cc2)cc1	i	16	i	i	i	i
Cc1ccccc1S(=O)(=O)N1CC(=O)N2[C@H](CO)[C@@H](c3ccc(C#CCC(C)C)cc3)[C@@H]2C1	i	i	i	i	i	i
O=C(O)C=Cc1c[nH]c2nccnc12	i	i	i	nt	i	i
Cc1ccc(S(=O)(=O)Nc2ccc3c(c2)C(=O)N([C@H](C)CO)C[C@H](C)[C@@H](CN(C)S(=O)(=O)c2ccc(C)cc2)OCCCC[C@H](C)O3)cc1	i	i	i	i	i	83
O=C(Nc1nnc(-c2ccncc2)o1)c1ccccc1	nt	i	i	-35	i	i
Cc1nc2c(C)cccn2c1/C(O)=C1\C(=O)C(=O)N(CCN(C)C)C1c1cccs1 (stereo not given)	i	i	i	-26	i	i
Cc1ccc2cc(CN(Cc3cccs3)Cc3nnnn3CC3CCCO3)c(=O)[nH]c2c1 (stereo not given)	i	i	i	-29	i	nt
